Shown are actives, neighbours in structure and some others; about 2% of the full set was active somewhere.
Gli-Sufu block – antagonists of Gli-Sufu signaling; Sufu-KO-LIGHT fibroblasts, Gli luciferase reporter luminescence; inhibition, % at 5 µM; actives 0.74% (n = 340,000); AID 588413;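 active = inhibition above about 55%, limit read from the data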;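 also: 0% = DMSO-treated cells and 100% = wells with medium but no cells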
697 NFkB inh – lowers PMA/ionomycin-induced NF-kB signal in 697 B cells; 697 B-cell NF-kB luciferase reporter, 16 h; inhibition, % at 4 µM; actives 0.33% (n = 330,000); in the data active = inhibition above about 35%
GalR3 antagonist – blocks the human galanin receptor 3; O60755; HEK293 GalR3-CNG cAMP membrane potential fluorescence; galR3 body fused to GalR1 C-terminus; inhibition, % at 3 µM; actives 0.44% (n = 360,000); AID 651719;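 active = inhibition above the screen-wide average plus 3 SD, cut at about 13% in these data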;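 also: forskolin and galanin both at EC90 stimulate the cells; cAMP rise reported by CNG channel membrane potential dye signal; 0% = forskolin plus galanin with DMSO and 100% = forskolin alone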
Jurkat NFkB inh – inhibitors of the PMA/ionomycin-induced NF-kB reporter in Jurkat cells; PMA/ionomycin-induced NF-kB luciferase reporter, luminescence; inhibition, % at 4 µM; actives 0.53% (n = 330,000); AID 435003; in the data active = inhibition above about 50%
COUP-TFII inh – NR2F2 (human) inhibition, primary screen; actives 0.7% (n = 370,000); P24468; inhibition, % at 8.6 µM; HEK293T NGFI-A luciferase reporter, luminescence; AID 686940;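 active = inhibition above a per-plate cutoff, mean inhibition of test wells between control levels plus 3 SD, cut at about 38% in these data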;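 also: cells cotransfected with COUP-TFII expression vector driving the NGFI-A reporter; 0% = median of COUP-TF2 test wells and 100% = reporter-only cells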
Target sequence (P24468 whole entry, looked up): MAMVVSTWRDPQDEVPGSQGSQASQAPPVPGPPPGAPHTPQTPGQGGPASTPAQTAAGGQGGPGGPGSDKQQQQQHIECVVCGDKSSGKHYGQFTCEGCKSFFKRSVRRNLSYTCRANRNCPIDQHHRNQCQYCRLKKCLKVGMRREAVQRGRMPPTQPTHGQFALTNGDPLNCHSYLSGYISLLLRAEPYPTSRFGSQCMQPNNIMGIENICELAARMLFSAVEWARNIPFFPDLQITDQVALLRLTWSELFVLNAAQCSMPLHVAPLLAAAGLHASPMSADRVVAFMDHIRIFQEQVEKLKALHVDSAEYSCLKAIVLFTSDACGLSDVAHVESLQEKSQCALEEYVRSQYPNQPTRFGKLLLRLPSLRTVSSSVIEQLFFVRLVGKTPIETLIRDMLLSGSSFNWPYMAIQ
GalR3 antag conf – GalR3 (human) antagonism, confirmation | actives 59% (n = 1,600) | shares compounds with GalR3 antagonist | HEK293 GalR3 CNG cAMP biosensor, membrane potential fluorescence; galR3 fused to GalR1 carboxy tail; challenged with forskolin and galanin at EC90 | inhibition, % at 3 µM;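 active = inhibition above the primary screen's cutoff, the mean inhibition of all screened compounds plus 3 SD, cut at about 13% in these data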;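 also: 0% = forskolin plus galanin and 100% = forskolin alone with DMSO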
HEK-CNG parental – parental cell agonism counter-screen for GalR3 antagonists; shares compounds with GalR3 antagonist; actives 10% (n = 1,600); AID 652268; HEK293-CNG parental cells, cAMP membrane potential fluorescence; normalised: DMSO wells 0%, forskolin wells 100%; activation, % at 3 µM; in the data active = activation above about 1.3%
Starred values were filed as active, the others as inactive; . = no result given; ! = repeats disagree.

SMILES | Gli-Sufu block | 697 NFkB inh | GalR3 antagonist | Jurkat NFkB inh | COUP-TFII inh | GalR3 antag conf | HEK-CNG parental
Cc1ccc(NC(=O)c2cc3ccccc3o2)cc1S(=O)(=O)N(C)C | -121 | . | 2 | . | -52 | . | .
COc1ccc(C2=Nn3c(nnc3-c3ccccc3OC)SC2)cc1OC1CCOC1 (stereo not given) | 42 | 7 | -1 | -21 | -108 | . | .
COc1ccc(/C=C2\OC(=O)c3c(OC)cccc32)cc1OC | 6 | -148 | 62* | -45 | -148 | 20* | 0
Nc1cc(=O)[nH]c(SCC(=O)NCC2CCCO2)n1 (stereo not given) | -1 | -19 | 13* | -3 | -9 | -4 | 0
Cc1cc(Br)ccc1OCC(=O)NNC(=O)c1ccc(NC(=O)C2CC2)cc1 | -9 | 15 | 50* | 10 | -12 | 36* | 0
Cc1ccccc1Cn1cc(COC(=O)Nc2ccc(F)cc2)nn1 | . | . | . | . | -11 | . | .
NC(=O)c1c(NC(=O)c2ccco2)sc2c1CCC2 | -43 | -88 | -11 | -89 | -27 | . | .
COc1ccc(-c2c[n+]3c(n2-c2c(C)n(C)n(-c4ccccc4)c2=O)CCCCC3)cc1 | -1 | 22 | -5 | 23 | 4 | . | .
COC(=O)[C@H]1C[C@@]2(CC=C(C)C)c3ccccc3N(C(=O)OC(C)(C)C)[C@H]2N1C(=O)OC(C)(C)C | . | . | . | . | 3 | . | .
COc1ccc(NCc2nnc(SCC(=O)Nc3ccccc3)n2C)cc1 | -9 | 3 | . | -15 | 7 | -1 | 0
Cc1ccc(C)c(NC(=O)CSc2nnc(-c3ccccc3C)o2)c1 | 10 | 10 | -3 | 1 | -9 | . | .
CCOC(=O)C(=Cc1ccc(OCc2ccc([N+](=O)[O-])cc2)c(OC)c1)C(=O)OCC | -27 | 26 | . | -80 | -19 | 5 | 0
C=C(C)[C@@H]1CC=C(CN2CCC(N3CCC(C(=O)N4CCCC4)CC3)CC2)CC1 | -1 | 6 | 20* | 45 | 33 | 3 | 4.4*
Fc1ccc2[nH]c3c(N4CCN(c5ccccc5)CC4)ncnc3c2c1 | -11 | -21 | -8 | 27 | 20 | . | .
COC(=O)C1=C(C)NC(C)=C(C(=O)OC)C1c1ccc2ccccc2n1 | -8 | -26 | -2 | -1 | -3 | . | .
O=C(NC(=S)Nc1cccnc1)c1cccs1 | -5 | 0 | -1 | -17 | -28 | . | .
CCN(CC)C(=O)CSc1nnc(-c2cccs2)o1 | . | . | . | . | -92 | . | .
Cc1csc(N2CCCC2c2nc3cc(Cl)c(N4CCCCC4)cc3n2CCOCCO)n1 (stereo not given) | 9 | 1 | -5 | 11 | 8 | . | .
O=C(COn1nnc2ccc(C(F)(F)F)cc21)Nc1c(Cl)cccc1Cl | -6 | 13 | 15* | -2 | 21 | 6 | 0
O=[N+]([O-])c1cccc(C2=NCCC(c3ccccc3)O2)c1 (stereo not given) | -6 | 0 | 22* | 6 | -55 | 4 | 0
Cc1nc(NCC2CC2)c2nnn(Cc3ccccc3)c2n1 | -3 | 5 | 18* | -1 | -7 | -2 | 0
c1ccc2c(c1)ccc1ccccc12 | 1 | 9 | -7 | -9 | -6 | . | .
O=C(COC(=O)c1ccc2c(c1)OCO2)NCc1ccc2c(c1)OCO2 | 7 | -7 | -6 | 4 | -24 | . | .
CCOC(=O)C[N+]1(C)CCN(C(C)=O)CC1 | -4 | 3 | 13* | 9 | -4 | -3 | 0
Cc1ccc(-n2nc(C)c(/C=N/n3c(C)n[nH]c3=S)c2Cl)cc1 | -9 | -14 | . | 14 | -1 | 11 | 1
SMILES | Gli-Sufu block | 697 NFkB inh | GalR3 antagonist | Jurkat NFkB inh | COUP-TFII inh | GalR3 antag conf | HEK-CNG parental
COC(=O)[C@]12CCCCC=C1N(Cc1ccc(OC)cc1)C(=O)[C@@H]2CC(=O)NCCC(C)C | . | . | . | . | -18 | . | .
CCCCNC(=O)C1CCCN(S(=O)(=O)CC)C1 (stereo not given) | -7 | -26 | 14* | 1 | 2 | 0 | 0
CCCOc1ccc(-c2cn3ccccc3n2)cc1 | -92 | -159 | -5 | -140 | -31 | . | .
CC(C)[C@H](NC(=O)c1c(F)cccc1F)C(=O)N1CCN(c2ccc(F)cc2)CC1 | -12 | -6 | 13* | -2 | -27 | 4 | 0
COc1ccc(CCNC(=O)CSc2ccc(-c3ccco3)nn2)cc1 | 1 | -9 | 13* | 6 | 4 | 6 | 0
C#Cc1cccc(OCC(C)CN2CCC(C(O)(c3ccccc3)c3ccccc3)CC2)c1 (stereo not given) | . | . | . | . | -12 | . | .
NC(=O)CC[C@H](NC(=O)c1ccc(F)cc1)C(=O)OCC(=O)NCc1ccc2c(c1)OCO2 | -3 | -17 | 26* | -11 | -58 | 1 | 0
Cc1cc(Br)cn2c(Cc3cccc(Cl)c3)c(-c3ccco3)nc12 | . | . | 40* | . | 10 | 41* | 0
Cc1cc(C(=O)NC2CCCc3c2cnn3-c2ccccc2F)nc(C)n1 (stereo not given) | -2 | -5 | 7 | 10 | 11 | . | .
CC(Oc1ccc(Cl)cc1Cl)c1ccnc2nc(N3CCOCC3)nn12 (stereo not given) | 11 | -5 | . | 7 | 15 | 3 | 1
COCCN(C(=O)CCC(=O)Nc1nccs1)C(C(=O)NC(C)(C)C)c1ccc(F)cc1 (stereo not given) | 0 | 24 | -8 | 7 | 5 | . | .
COc1ccccc1C(=O)O/N=C(\N)c1ccccn1 | -53 | -118 | -2 | -69 | -29 | . | .
CN1C(=O)C[C@@](C#N)(C(=O)NCc2ccccc2)[C@H]1c1ccccc1 | . | . | . | . | -2 | . | .
COc1ccccc1N(C)S(=O)(=O)c1ccc(C(=O)Nc2ccc(N3CCOCC3)cc2)cc1 | 14 | -11 | -1 | -3 | 13 | . | .
OCCC#Cc1ccc(CN2CCN(C3CCCCC3)C(CCO)C2)cc1 (stereo not given) | -14 | -11 | 13* | -3 | -4 | 0 | 0
O=C1C(C=NC2CC2)=C(O)c2ccccc21 | -22 | -15 | 14* | -4 | -33 | 4 | 0
COc1ccc(C(=O)OCCCN(C)C2CN(Cc3cn(Cc4cccc(F)c4)nn3)S(=O)(=O)C2)cc1OC (stereo not given) | . | . | . | . | 1 | . | .
O=c1c(Cl)c(NCC2CCCO2)cnn1C12CC3CC(CC(C3)C1)C2 (stereo not given) | -12 | 11 | 15* | 1 | -24 | 33* | 0
O=C(Nc1ccc(F)c(Cl)c1)c1cc(C2CCCN(S(=O)(=O)c3cccc4cccnc34)C2)on1 (stereo not given) | . | . | 13* | . | 28 | 6 | -1
Cc1cc(C)c2nc(N3C(=O)C(O)=C(C(=O)c4ccco4)C3c3cccc(O)c3)sc2c1 (stereo not given) | 0 | -16 | 14* | -23 | -5 | 9 | 0
COc1ccc(C2CC(c3ccc4ccccc4c3)=NN2C(=O)CN2CCC(C(N)=O)CC2)cc1 (stereo not given) | -14 | -28 | 14* | -52 | -11 | -2 | 3.0*
CCOc1ccc(/C=N/NS(=O)(=O)c2ccc(C)cc2)cc1OC | 5 | -7 | -4 | -10 | -14 | . | .
O=C1Nc2ccc(S(=O)(=O)NCC3CCCO3)c3cccc1c23 (stereo not given) | 3 | 6 | -1 | -8 | 15 | . | .
Nc1ncnc2c1ncn2[C@@H]1O[C@H](CNCc2ccc(-c3cc(C(F)(F)F)ccc3Cl)o2)[C@@H](O)[C@H]1O | -1 | 0 | 42* | . | -47 | 54* | 0

Source: PubChem BioAssay (several laboratories)
